We go through 22 compounds from PubChem BioAssay (Tox21).

SMILES strings stand for the structures. Results filed as inconclusive are left out. A call without a number means that no potency is given here. The source made the active and inactive calls. Calls follow the shape of the dose curve; as a rule, active = well fitted activation curve with a large enough effect in the repeat runs; inconclusive = weak or mixed curves; inactive = flat fitted curve, though single readings scatter.
Potency is read from the fitted curve at half-maximal effect.

The experiment can be described thus: A CellTox Green Cytotoxicity Assay to monitor cytotoxicity in HepG2 cells - 32 hour (AID 1224883). Also: nearly all actives have a fitted effect of over 50% in size. The conditions noted are these: CellTox Green fluorescence; series mostly up to 76.8 µM. The gist of the method: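 Cytotoxicity was tracked as dead-cell DNA fluorescence in HepG2 cells treated with test compounds at 37 C; each time-point value comes from one kinetic series spanning 0, 8, 16, 24, 32 and 40 h.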
As for `CCCCCCCCCCCCCCCCCCn1cc[n+](C)c1`, the Potency is 19.4 µM (active).
Under `C[C@H]1CC[C@@H]2[C@@H](C)[C@H]3[C@H](C[C@H]4[C@@H]5CC=C6CC(O[C@@H]7O[C@H](CO)[C@H](O)[C@H](O[C@@H]8O[C@H](CO)[C@@H](O)[C@H](O)[C@H]8O)[C@H]7O[C@H]7O[C@@H](C)[C@H](O)[C@@H](O)[C@H]7O)CC[C@]6(C)[C@H]5CC[C@]34C)N2C1` (some centres not stated) stands 22.6 µM (active).
Under `Cc1cc(C)cc(OP(=O)(Oc2cc(C)cc(C)c2)Oc2cc(C)cc(C)c2)c1` stands “inactive”; under `Cc1ccc(C(=O)Cl)cc1`, “inactive”; under `COP(N)(=S)OC`, “inactive”.
Under `NNC(=O)c1ccccc1` stands “inactive”; under `CCN`, “inactive”; under `N#Cc1ccccc1N`, “inactive”.
For `CN(CCCC(O)c1cccnc1)N=O` (configuration not stated), the Potency result is “inactive”.
Regarding `S=C=Nc1cccc2ccccc12`, the Potency entry is “inactive”.
Under `CC(C)(C)OO` stands “inactive”; under `C[C@]12CC[C@@H]3c4ccc(OC(=O)N(CCCl)CCCl)cc4CC[C@H]3[C@@H]1CC[C@@H]2O`, “inactive”.
For the compound `ClCCN1CCOCC1`, the Potency entry is “inactive”.
The same measure for `[Hg+2].[I-].[I-]`: 7.76 µM (active); for `Cl/C=C\CCl`: “inactive”; for `CC(O)C#N` (configuration not stated): “inactive”.
Under `c1ccc(OCC2CO2)cc1` (configuration not stated) stands “inactive”.
Under `ClC1=C(Cl)[C@]2(Cl)[C@@H]3[C@@H]4C[C@@H]([C@H]5O[C@@H]45)[C@@H]3[C@@]1(Cl)C2(Cl)Cl` stands 54.9 µM (active).
For the compound `CCOCCOC(C)=O`, the Potency entry was “inactive”.
The same measure for `CCCCCCCCCCBr`: “inactive”; for `Oc1ccc(I)cc1`: “inactive”; for `O=c1[nH]c2ccccc2n1CCCN1CCC(n2c(=O)[nH]c3cc(Cl)ccc32)CC1`: 21.3 µM (active).
